The test system of the assay is Plasmodium falciparum. As to the kind of experiment: GSK_TCMDC: Inhibition of Plasmodium falciparum 3D7 in whole red blood cells, using parasite LDH activity as an index of growth. Test compounds present at 2uM. Format: functional.
Broadly, the Inhibition is how much of the control response was suppressed. Higher therefore signals a strong effect. `CCOC(=O)c1nc(-c2ccc(-c3ccccc3)cc2)[nH]c1N.Cl` gave an Inhibition of 98%.
As to `COc1ccc(C2CC(=O)C3=C(C2)NC(C)=C(C(=O)OC2CCCC2)C3c2cccc(O)c2)cc1` (stereo not given), the Inhibition stood at 88%.
The figure for `CCOC(=O)[C@H](Cc1cc([N+](=O)[O-])c(Oc2ccc(OC)c(Cc3ccc(OC)c(C(C)C)c3)c2)c([N+](=O)[O-])c1)NC(=O)C(F)(F)F` is 94%.
Then `COc1cc(C2=NN(S(=O)(=O)c3c(C)cc(C)cc3C)CCCC2)ccc1Cl`, with 85%; and `Br.Oc1ccc(CNCCCCCCNCCc2ccc(Cl)cc2)cc1O`, with 94%.
The figure for `COc1cc(C=NNc2ccnc3cc(Cl)ccc23)ccc1O` is 100%; for `Cc1nc2ccccn2c1C1(O)C(=O)Nc2c(Cl)cc(Cl)cc21` (stereo not given) it is 95%.
In turn, `COc1ccc2ncc(Cl)c(N3CCC(CCNCc4ccc5c(n4)NC(=O)CS5)CC3)c2c1.Cl` displayed an Inhibition of 89%.
The figure for `N#Cc1ccc(-c2ccc(C(=O)NC3CCN(CCN4CCc5c(cccc5C(F)(F)F)C4)CC3)cc2)cc1` is 98%; for `CN1CCN(c2cc3c(cc2Cl)CCN3C(=O)Cc2ccc(Cl)c(NC(=O)Nc3cccc([N+](=O)[O-])c3)c2)CC1` it is 99%.
Then `N#CCCN1CCN(Cc2ccc(-c3ccc(-c4nc5cc(F)ccc5[nH]4)s3)cc2)CC1.O=C(O)C(F)(F)F`, with 99%; and `CC(C)(C)c1ccc(NC(=O)c2ccc(CN3CCCN(Cc4cccc(C#N)c4)CC3)cc2)cc1.O=C(O)C(F)(F)F`, with 99%; and `CNCc1cccc2nc(-c3ccc(Cc4cc(Cl)ccc4OCC(C)C)o3)[nH]c12.Cl`, with 97%.
The figure for `Cc1nc2nc(N)nc(N)c2c(C)c1Cc1cccs1.Cl` is 95%; for `Cl.c1cc2[nH]c(CCCCCc3nc4cc(C5=N[C@@H]6CCCC[C@@H]6N5)ccc4[nH]3)nc2cc1C1=N[C@@H]2CCCC[C@@H]2N1` it is 96%; for `CN(C)CCN(C)Cc1ccc(-c2ccc3c(Nc4ccc(Cl)cc4F)ccnc3c2)o1` it is 100%.
Regarding `COc1ccc(S(=O)(=O)N2CCCc3ccc(Br)cc32)cc1N1CCN(C(=O)C(Cl)(Cl)Cl)CC1`, the Inhibition is 97%.
As for `Cn1c(Nc2cc(C(C)(C)C)on2)nc2cc(Nc3ccnc(Nc4cccc(S(=O)(=O)N5CCOCC5)c4)n3)ccc21`, the Inhibition is 100%.
The figure for `CC[C@H](N/C(=N\c1ccc(-c2ccccc2)cc1)Nc1ccc(C#N)cc1O)c1ccccc1` is 99%; for `O=C(Nc1ccc(OC2CCN(Cc3ccc(F)cc3)C2)c(Cl)c1)c1cccs1.O=C(O)C(F)(F)F` (stereo not given) it is 98%; for `CN1CCN(CCCN(Cc2csc(-c3ccc(CNCc4ccccc4)cc3)n2)C(=O)Nc2cc(Cl)cc(Cl)c2)CC1.O=C(O)C(F)(F)F` it is 100%.
The figure for `CCN(CC)CCN(Cc1ccc(-c2ccc(C(F)(F)F)cc2)cc1)C(=O)Cn1c(CCc2ccc(F)c(C#N)c2)nc(=O)c2ccccc21.O=C(O)C(O)C(O)C(=O)O` is 98%; for `Oc1ccc(-c2nc3c4cc(I)ccc4c4ccc(I)cc4c3[nH]2)cc1` it is 98%.
The figure for `CNCc1cccc2nc(-c3csc(Cc4cc(Cl)ccc4OCC(C)C)n3)[nH]c12` is 100%; for `Cc1ccc(N2C(N)=NC(N)=NC2(C)C)cc1Cl.Cl` it is 90%.
Regarding `Cl.N#Cc1ccc2c(c1)CCN(CCC1CCC(Nc3ncnc4ccccc34)CC1)C2` (stereo not given), the Inhibition came out at 100%.
With `Cc1noc(C)c1-c1cccc(CNCc2cccc(-c3ccc(-c4nc5cccc(C)c5[nH]4)cc3)c2)c1.O=C(O)C(F)(F)F`, the Inhibition was found to be 100%.
`COc1ccc(-c2ccc(NC(=O)c3ccc(C#N)cc3)cc2)cc1CNC(C)C.O=C(O)C(F)(F)F` gave an Inhibition of 100%.
Then `COc1cc(-c2nc3ccc(N4CCN(C)CC4)cc3[nH]2)cc(OC)c1OC`, with 87%; and `Cl.N=C(Cc1ccc(Cl)cc1)NCCN1CCCCCC1`, with 93%; and `CC(C)CN(c1nc(C(=O)NNC(=O)[C@H](CC2CC2)NC(=O)c2cc3cc(OCCN4CCCCC4)ccc3o2)cs1)C1CC1`, with 97%.
Then `Cc1ccc(OC2CCN(c3ccc(C(=O)NC4CC4)cn3)CC2)cc1`, with 87%.
The figure for `CCC(=O)OC(CCN(CC)CC)(c1ccccc1)c1ccccc1` is 98%; for `O=C(Cc1c[nH]cn1)Nc1cccc(-c2ccc(-c3nc4ccccc4[nH]3)cc2)c1` it is 99%; for `CS(=O)(=O)c1ccc(CNCc2cccc(-c3ccc(-c4nc5cc(C(F)(F)F)ccc5[nH]4)cc3)c2)cc1.O=C(O)C(F)(F)F` it is 100%.
Regarding `CN(C)CCOc1cc(NC(=O)Nc2ccc(-c3ccncc3)c(C(F)(F)F)c2)ccc1Cl`, the Inhibition is given as 100%.
Then `CNCCNCc1cccc(-c2ccc(-c3nc4cccc(C)c4[nH]3)cc2)c1.O=C(O)C(F)(F)F`, with 98%; and `COc1ccc2ncc(F)c(CCN3CCC(NCc4cnc5c(c4)NC(=O)CS5)CC3)c2c1.Cl`, with 99%.
As to `CCc1sc(-c2cc(Cl)ccc2OC)nc1C(=O)NCCN1CCCCC1.O=C(O)C(F)(F)F`, the Inhibition was 100%.
Then `CN(C)CCCNc1ccnc2cc(Cl)ccc12`, with 100%.

The values above are taken from ChEMBL document CHEMBL1157539, “Thousands of chemical starting points for antimalarial lead identification” (Nature, 2010).
